{"source": "PubChem BioAssay"}
{"target": "Albumin (Bos taurus) (UniProt P02769)", "sequence (P02769 whole entry, looked up)": "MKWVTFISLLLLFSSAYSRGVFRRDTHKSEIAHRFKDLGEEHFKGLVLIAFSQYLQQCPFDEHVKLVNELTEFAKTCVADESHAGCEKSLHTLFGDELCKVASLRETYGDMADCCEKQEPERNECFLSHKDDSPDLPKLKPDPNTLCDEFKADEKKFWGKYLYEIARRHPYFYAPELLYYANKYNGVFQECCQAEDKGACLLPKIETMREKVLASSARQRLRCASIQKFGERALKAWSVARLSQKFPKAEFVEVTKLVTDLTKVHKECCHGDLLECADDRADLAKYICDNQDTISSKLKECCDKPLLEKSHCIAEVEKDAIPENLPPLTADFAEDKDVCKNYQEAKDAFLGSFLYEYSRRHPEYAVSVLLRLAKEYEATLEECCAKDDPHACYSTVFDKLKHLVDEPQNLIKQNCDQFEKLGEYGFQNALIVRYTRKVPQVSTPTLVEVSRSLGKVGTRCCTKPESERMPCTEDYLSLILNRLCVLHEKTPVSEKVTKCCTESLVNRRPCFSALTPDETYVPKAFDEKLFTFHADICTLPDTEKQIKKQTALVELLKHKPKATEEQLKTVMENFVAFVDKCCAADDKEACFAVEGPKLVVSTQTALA", "assay": "bovine serum albumin binders on microarray, profiling panel, artefact control for SMM control protein annotation, biochemical, small-molecule microarray, Alexa647 label, 635/667 nm fluorescence (AID 1118);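 further: score merges 667 nm emission intensity and signal-to-noise per printed compound spot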", "details": "BSA-A647 binding, fluorescence 635 nm, higher = more signal"}
{"smiles": "O=C1O[C@@H](c2ccccc2)[C@@H](c2ccccc2)N2[C@@H](c3ccc(O)cc3)[C@]3(C(=O)Nc4ccc(C#CC5=CCCCC5)cc43)[C@@H](C(=O)NC[C@H](O)c3ccccc3)[C@H]12", "composite z-score": 0.375}
{"smiles": "NC(=O)NCC#Cc1ccc2c(c1)[C@]1(C(=O)N2)[C@H](C(=O)NC[C@H](O)c2ccccc2)[C@H]2C(=O)O[C@H](c3ccccc3)[C@H](c3ccccc3)N2[C@@H]1c1ccc(OCCO)cc1", "composite z-score": -0.397}
{"smiles": "CC(C)N1CC=CC23O[C@@H]4C=CCOC(=O)[C@@H]4[C@H]2C(=O)N(CCCO)[C@@H]3C1=O", "note": "(some centres undefined)", "composite z-score": 1.05}
{"smiles": "N#Cc1ccc(C(O)C2C=CC3C(=O)N(c4ccccc4)C(=O)C3N2Nc2ccccc2)cc1", "note": "(centres undefined)", "composite z-score": 1.01}
{"smiles": "CCCCN1CC=CC23O[C@@H]4/C=C\\CCC(C)OC(=O)C4[C@H]2C(=O)N(C(CO)C(C)C)[C@@H]3C1=O", "note": "(some centres undefined)", "composite z-score": 0.751}
{"smiles": "C=CCN1Cc2ccccc2[C@H]2OC(c3ccc(OCCCO)cc3)=N[C@@]2(CC=C)C1=O", "composite z-score": -0.405}
{"smiles": "CC(CO)N1C(=O)[C@@H]2[C@H]3C(=O)OCC=C[C@H]3OC23C=CCN(CCN2CCOCC2)C(=O)[C@@H]13", "note": "(some centres undefined)", "composite z-score": 0.138}
{"smiles": "CCCCCCc1nc(-c2cc(C)c(OC)c(C)c2)c(C)c2c1[Si](C(C)C)(C(C)C)OC2", "composite z-score": -0.58}
{"smiles": "C=C(COC)/C(=C/C[C@H](OC(=O)c1ccncc1)c1ccccc1OCCO)c1cnc2ccccc2c1", "composite z-score": 0.609}
{"smiles": "CO[C@H]1O[C@H](CO)[C@@H](OC(=O)Nc2ccc3c(c2)OCO3)[C@H](OC(=O)c2cc3ccccc3[nH]2)[C@H]1OC(=O)c1cc2ccccc2[nH]1", "composite z-score": 0.429}
{"smiles": "O=C1N(Cc2ccccc2)c2ccccc2[C@@H]2OC(c3ccc(OCCCO)cc3)=N[C@]12Cc1ccccc1", "composite z-score": -0.34}
{"smiles": "CCOC(=O)c1ccc(NC(=O)O[C@H]2[C@H](OC(=O)Nc3ccc4c(c3)OCO4)[C@@H](OC(=O)Nc3ccc4c(c3)OCO4)[C@@H](OC)O[C@@H]2CO)cc1", "composite z-score": 0.862}
{"smiles": "C=CCC(OC(C)=O)[C@@H]1[C@@H](N(Cc2cccc3ccccc23)C(=O)Cc2ccc(OC)cc2)c2cc(OCCCO)ccc2N1C(=O)c1ccc2ccccc2n1", "note": "(some centres undefined)", "composite z-score": 0.249}
{"smiles": "COCCCNC(=O)[C@@]1(Cc2ccccc2CN=[N+]=[N-])N=C(c2ccc(OCCCO)cc2)O[C@H]1c1ccccc1", "composite z-score": 0.954}
{"smiles": "COC(=O)[C@@]1(Cc2ccccc2)[C@H]2c3cc(C(=O)N(C)C)n(CCc4ccc(O)c(OC)c4)c3C[C@H]2CN1C(=O)c1ccccc1", "composite z-score": 0.374}
{"smiles": "CN1C(=O)C2C=CC(C(O)COCc3ccccc3)N(N(c3ccccc3)c3ccccc3)C2C1=O", "note": "(centres undefined)", "composite z-score": 0.319}
{"smiles": "CC(c1ccccc1)C(O)C1C=CC2C(=O)N(c3ccccc3)C(=O)C2N1Nc1ccc([N+](=O)[O-])cc1", "note": "(centres undefined)", "composite z-score": 0.903}
{"smiles": "[N-]=[N+]=NCc1ccccc1[C@H]1OC(c2ccc(OCCCO)cc2)=N[C@@]1(CCS(=O)(=O)c1ccccc1)C(=O)N1CCCCC1", "composite z-score": 1.05}
{"smiles": "[N-]=[N+]=Nc1ccccc1C[C@]1(C(N)=O)N=C(c2ccc(OCCCO)cc2)O[C@H]1c1ccccc1N=[N+]=[N-]", "composite z-score": 0.92}
{"smiles": "COc1cc(CO)cc(I)c1O[C@H]1C=C(C(=O)NCCO)C[C@@H](NCc2ccc(F)cc2)[C@@H]1O", "composite z-score": -1.03}
{"smiles": "CCCC[C@@H]1C[C@H]1[C@@H](NC(=O)c1cccs1)c1ccc(C(F)(F)F)cc1", "composite z-score": -0.999}
{"smiles": "COCCOC(=O)N1C(=O)[C@@]2(c3cc(C#CC4=CCCCC4)ccc31)[C@H](C(N)=O)[C@H]1C(=O)O[C@H](c3ccccc3)[C@H](c3ccccc3)N1[C@@H]2c1ccccc1OCCO", "composite z-score": -0.24}
{"smiles": "O=C1OCCC=C[C@H]2OC34C=CCN(Cn5nnc6ccccc65)C(=O)[C@H]3N(CCCCCCO)C(=O)[C@@H]4C12", "note": "(some centres undefined)", "composite z-score": -0.587}
{"smiles": "Cc1ccc(S[C@]2(C(=O)O)CC(=O)N(Cc3cc(C(F)(F)F)cc(C(F)(F)F)c3)[C@@H]2c2ccc(CO)cc2)cc1", "composite z-score": -1.78}
